The whole screen tested about 69,000 compounds, of which about 950 (1.4%) showed an effect of 50% or more. The entries come from a sample that favours strong results as a whole.

The test deals with Mycobacterium tuberculosis. Nature of the test: Cornell M. t heat shock assay. Further: in the data most compounds retested in dose-response had high values. It is filed as functional, organism-based. Further details: dose or concentration left out as unconfirmed.
In the case of `CN1CCN(C2COC3(CCN(Cc4ccc(F)cc4)CC3)C2)CC1.O=C(O)C(F)(F)F.O=C(O)C(F)(F)F.O=C(O)C(F)(F)F` (centres undefined), the “Percent Effect” value is on record as -9.014%.

Turning to `Cc1ccc(N2N=C(C(=O)NCC3CC3)S(=O)(=O)c3cccnc32)cc1`, the “Percent Effect” value came out at 9.457%.

As to `CCN(CC)CCn1c(=O)oc2ccccc21.Cl`, the “Percent Effect” value worked out at 76.75%.

As to `Cc1cc(Nc2ncccn2)nc(C2CCCN(CCO)C2)n1` (centres undefined), the “Percent Effect” value is listed as 17.06%.

For the compound `CS(=O)(=O)N1CCCC1c1cccc(Nc2nccs2)n1` (centres undefined), the “Percent Effect” value is 92.85%.

On to `CCN1CCN(CCCNC(=O)c2cc3ccc(C)cc3nc2C)CC1`, for which the “Percent Effect” value amounted to -11.33%.

For the compound `CCc1nnc2n1CC(CNCC1CCCC1)CC2` (centres undefined), the “Percent Effect” value is recorded as -14.79%.

Consider `O=C(CN1CCOC(CNc2cccnn2)C1)N1CCCCC1` (centres undefined), for which the “Percent Effect” value came to 57.16%.

Turning to `O=C(c1ccccc1)N1CC[C@H]2C[C@H](c3nnc(C4CC4)o3)O[C@@H]2C1`, the “Percent Effect” value is 57.91%.

Take `O=C(O)C(F)(F)F.O[C@@H]1CCN(CC2CC2)[C@H]1Cc1ccccc1`: the “Percent Effect” value is -16.02%.

In the case of `O=C(O)C(F)(F)F.O=C(c1ccc(F)cc1)N1CC[C@H]2[C@H]1CCN2CC1CC1`, the “Percent Effect” value worked out at -18.24%.

Take `Cl.NC(=O)CCc1cccc(C2CCNCC2)n1`: the “Percent Effect” value was 3.085%.

For `COCCN1CCC2(CC1)CN(C(=O)N(C)C)c1ccc(C)cc12.O=C(O)C(F)(F)F`, the “Percent Effect” value turned out to be -10.15%.

For `Cc1cnn(CC(C)NCc2csc(-c3cnn(C)c3)n2)c1` (centres undefined), the “Percent Effect” value is recorded as -23.56%.

Regarding `CCCC(=O)NC1CCc2c(ccc(=O)n2Cc2csc(C)n2)C1.O=C(O)C(F)(F)F` (centres undefined), the “Percent Effect” value worked out at 46.41%.

For the compound `C[C@@H](N)C(=O)N1CC2(CCNCC2)c2cc(Cl)ccc21.Cl.Cl`, the “Percent Effect” value was -22.5%.

Take `O=S(=O)(Cc1ccccc1)NCCNc1ccc(-n2cccc2)nn1`: the “Percent Effect” value is -9.655%.

Turning to `CCN1Cc2cc(F)ccc2N(CC(O)C(F)(F)F)CCC1=O` (centres undefined), the “Percent Effect” value turned out to be 51.9%.

In the case of `c1cc(C2CCCN2CC2CC2)n[nH]1` (centres undefined), the “Percent Effect” value is listed as 1.213%.

In the case of `O=C1c2cnc(N3CCCC3)nc2CN1CCc1ccc(Cl)cc1`, the “Percent Effect” value is 5.842%.

With `N[C@@H]1CCC[C@@H](Oc2ccc(F)cc2Oc2cccc(F)c2)[C@@H]1O`, the “Percent Effect” value stood at 1.479%.

Turning to `CC(C1CCN(Cc2c(Cl)cncc2Cl)CC1)N1CCOCC1` (centres undefined), the “Percent Effect” value is -44.11%.

For `Cc1noc(C2CCN(C(=O)CCc3nccs3)CC2)n1`, the “Percent Effect” value was 51.73%.

Regarding `CN(Cc1cncnc1)[C@H]1CN(C(=O)c2ccco2)[C@@H]2CCCO[C@@H]21`, the “Percent Effect” value is given as -2.729%.

Consider `Cc1cccnc1NC(=O)C1(n2cnnn2)CCCCC1`, for which the “Percent Effect” value is 10.66%.

On to `O=C(Cc1ccccn1)N1CCN2C[C@H](Oc3cccc(F)c3)C[C@H]2C1.O=C(O)C(F)(F)F.O=C(O)C(F)(F)F`, for which the “Percent Effect” value is -12.23%.

With `CCc1noc(CNCC2CCCN2c2cccnn2)n1` (centres undefined), the “Percent Effect” value is reported as 11.99%.

On to `CCOCC(=O)Nc1cccnc1-n1ccnc1C`, for which the “Percent Effect” value is given as 3.015%.

`C[C@H](NC(=O)OC(C)(C)C)c1nnc(S(=O)(=O)Cc2cccc(F)c2)o1`: the “Percent Effect” value is given as -6.703%.

In the case of `O=C(CC1CC1)N1CCn2cc(Cn3cccn3)nc2C1.O=C(O)C(F)(F)F`, the “Percent Effect” value stood at -0.6568%.

Take `Cc1ccc2c(c1)SCC(=O)N2CC(=O)N1CCCC1c1nccs1` (centres undefined): the “Percent Effect” value is reported as 34.79%.

Turning to `C[S+]([O-])c1nncn1CC(=O)c1ccc(OC(F)F)cc1` (centres undefined), the “Percent Effect” value is listed as 27.46%.

Regarding `O=C(CS(=O)(=O)c1ncccc1Cl)NC1CCCc2ccccc21` (centres undefined), the “Percent Effect” value was 57.06%.

Consider `O=C(O)C(F)(F)F.O=C(O)C(F)(F)F.O=S(=O)(c1cccnc1)N1C[C@H]2CCC[C@@]2(COc2ccccn2)C1`, for which the “Percent Effect” value is -13.75%.

With `CC(=O)Nc1nc(C(=O)NCc2ccc(N3CCCCCC3)nc2)cs1`, the “Percent Effect” value came to 8.395%.

Regarding `Cc1nccc(C2CCCCN2Cc2ccccc2)n1` (centres undefined), the “Percent Effect” value is -13.8%.

Turning to `CCn1nc(C(C)C)cc1C(=O)NCCCOC`, the “Percent Effect” value is recorded as 4.35%.

Take `COCC(=O)N1CCN(Cc2cccnc2)c2ncccc2C1.O=C(O)C(F)(F)F.O=C(O)C(F)(F)F`: the “Percent Effect” value is -17.68%.

Regarding `CCCc1cc(NCCn2cccn2)n2nccc2n1`, the “Percent Effect” value worked out at 70.39%.

Consider `Cc1ccn(CCC(=O)NCc2ccco2)n1`, for which the “Percent Effect” value came out at 6.355%.

For the compound `O=C(O)C(F)(F)F.O=C(c1cccnc1)N1CCc2ncnc(C3CCOC3)c2CC1` (centres undefined), the “Percent Effect” value is reported as 8.544%.

Consider `COc1ccc(CNC(C)Cn2cccn2)cc1F` (centres undefined), for which the “Percent Effect” value is -3.821%.

`Cc1cccc(CN2C[C@@H]3CN(C(=O)c4cnoc4C)C[C@@H]3C2=O)n1.O=C(O)C(F)(F)F`: the “Percent Effect” value is -1.837%.

As to `COc1cccc(CN2C[C@@H]3COC[C@]3(COCc3ccncc3)C2)c1.O=C(O)C(F)(F)F.O=C(O)C(F)(F)F`, the “Percent Effect” value is -3.091%.

Take `C[C@H]1CN(Cc2cccc(F)c2)C[C@@]12CCN(CC(=O)N(C)C)C2=O.O=C(O)C(F)(F)F`: the “Percent Effect” value came out at -2.321%.

For `CNC(=O)COC1COC2(CCN(Cc3ccncc3F)CC2)C1.O=C(O)C(F)(F)F` (centres undefined), the “Percent Effect” value is 44.76%.

`O=C(NCCc1cccc(F)c1)C1(n2cnnn2)CCCCC1`: the “Percent Effect” value is given as 90.07%.

As to `CC(C)(CO)CNC(=O)c1cc(-c2cc[nH]n2)n2ccccc12.O=C(O)C(F)(F)F`, the “Percent Effect” value is 10.76%.

Regarding `Cc1nc(CN(C)C2CCN(CCCc3ccccc3)C2)no1` (centres undefined), the “Percent Effect” value stood at -13.87%.

As to `CCn1c(CN(C)Cc2cnc(C)s2)nc2c(F)cccc21`, the “Percent Effect” value came to -32.12%.

As to `Oc1cc(C2CCCN(Cc3cccs3)C2)nc(-c2ccccn2)n1` (centres undefined), the “Percent Effect” value is 99.87%.

As to `Nc1nccc(C2CCCN2CCc2ccccc2)n1` (centres undefined), the “Percent Effect” value is 10.92%.

Consider `Cc1cccc(CN2CC[C@H]3[C@H]2CCN3Cc2cnn(C)c2)n1.O=C(O)C(F)(F)F.O=C(O)C(F)(F)F.O=C(O)C(F)(F)F`, for which the “Percent Effect” value was -12.06%.

Turning to `CCOc1ccc(C2C3=C(O)OCC3=Nc3nc(SC)nc(N)c32)cc1` (centres undefined), the “Percent Effect” value is given as 5.942%.

Turning to `CC(=O)N1CCN(C(=O)Cc2cnc(-c3c(Cl)cccc3Cl)s2)CC1`, the “Percent Effect” value is listed as 3.544%.

Take `O=C(O)C(F)(F)F.O=C(O)C(F)(F)F.O=C1[C@H]2CN(Cc3ccccc3)C[C@H]2CN1CCN1CCCC1`: the “Percent Effect” value came out at 1.586%.

For the compound `Cc1ccc(C)c(-n2ncc(C(=O)N(C)CCc3ccccn3)c2N)c1`, the “Percent Effect” value was 29.21%.

In the case of `O=C(O)C(F)(F)F.c1ccc(CN2Cc3nccn3CC(Cn3cccn3)C2)nc1` (centres undefined), the “Percent Effect” value came out at 11.05%.

Consider `Cn1cc(CN(Cc2ccccn2)Cc2ccccc2Cl)cn1`, for which the “Percent Effect” value is on record as 20.97%.

For `COc1cc(C(=O)Nc2nc(C)no2)ccc1C`, the “Percent Effect” value is 106.9%.

Consider `Cc1nc(Nc2nnc(C)s2)cc(C2CCCN2)n1.Cl` (centres undefined), for which the “Percent Effect” value was -7.337%.

For the compound `CC1CN(CC2CCCC2)CCN1c1ccc2nncn2n1` (centres undefined), the “Percent Effect” value was 85.93%.

Turning to `COc1ccc(C)cc1CNC(=O)C1=NN(c2ccccc2)C(=O)CN1`, the “Percent Effect” value was 30.82%.

`Cc1noc(CS(=O)(=O)CC(=O)NC(C)c2ccccc2)n1` (centres undefined): the “Percent Effect” value is given as 70.08%.

Consider `Cc1nc(CN2CCc3ncnc(-c4ccc(F)cc4)c3CC2)cs1.O=C(O)C(F)(F)F`, for which the “Percent Effect” value was found to be -9.802%.

Take `Cl.c1ccc(CCNc2cccc(C3CCCNC3)n2)cc1` (centres undefined): the “Percent Effect” value is given as -24.38%.

On to `CC(C)n1c2ccccc2c2c1cc(C(=O)N(C)C)n2C(=O)N(C)C`, for which the “Percent Effect” value was found to be 11.26%.

Regarding `CS(=O)(=O)CCC(=O)NC1(c2cccc(C(F)(F)F)c2)CCC1`, the “Percent Effect” value is reported as -20.78%.

In the case of `Cc1noc(NC(=O)c2ccccc2)n1`, the “Percent Effect” value is given as 75.22%.

Take `COc1ccc(CNC(=O)C2=NN(c3ccc(C)cc3)C(=O)CN2)cc1`: the “Percent Effect” value came out at 24.03%.

For `CN1C(=O)CCN(C(=O)C2CCCCC2)c2ccccc21`, the “Percent Effect” value is -13.68%.

Consider `CCC1=N[C@@]2(CC[C@@H]3CN(Cc4ccc(Cl)cc4)C[C@@H]32)C(=O)N1.O=C(O)C(F)(F)F`, for which the “Percent Effect” value is 4.216%.

For the compound `CCN(CCNS(=O)(=O)C1CCOCC1)C(=O)OC(C)(C)C`, the “Percent Effect” value is on record as -7.011%.

Regarding `Cl.O=C(NC1CCCC1)c1cc(C2CCCNC2)n[nH]1` (centres undefined), the “Percent Effect” value is given as 2.974%.

Consider `Cc1ccc(CCNc2nc(-c3ccncc3)nc3c2CCNCC3)o1`, for which the “Percent Effect” value is listed as 6.799%.

As for `Cc1cc(C(=O)N2CCN(c3nc4c(C(C)C)cccc4s3)CC2)no1`, the “Percent Effect” value is 88.51%.

Regarding `COCCO[C@H]1CCN(Cc2cccnc2)[C@H]1Cc1cccnc1.O=C(O)C(F)(F)F.O=C(O)C(F)(F)F.O=C(O)C(F)(F)F`, the “Percent Effect” value came to -30.96%.

As for `Cc1csc(CCNCc2cnc3c(c2)c(C)nn3C)n1.Cl`, the “Percent Effect” value came out at 6.139%.

Turning to `Cn1cc(CN2CCCC23CCN(C(=O)c2ccncc2)CC3)cn1.O=C(O)C(F)(F)F`, the “Percent Effect” value stood at -22.55%.

Consider `CCCn1ncc(-c2ccnc(NC3CC(C)(C)NC(C)(C)C3)n2)c1C`, for which the “Percent Effect” value worked out at -32.44%.

Consider `O=C1CCCC2=C1C(c1ccccc1F)Nc1nonc1N2` (centres undefined), for which the “Percent Effect” value was -20.35%.

For the compound `CNC(=O)C1CN(c2ccc(F)cc2)CCN1.Cl` (centres undefined), the “Percent Effect” value is reported as -9.726%.

On to `CN(Cc1nc2ccccc2c(=O)[nH]1)C1CC(=O)N(C2CC2)C1=O` (centres undefined), for which the “Percent Effect” value is reported as 51.11%.

With `COC1CCN(C(=O)CC2CCCC2)CC(=O)N(C)c2ccccc21` (centres undefined), the “Percent Effect” value was 27.7%.

Turning to `Cc1ccc(C2CCCCCN2Cc2cn(C)nc2C)s1` (centres undefined), the “Percent Effect” value is on record as 11.6%.

For the compound `CN1CCN(S(=O)(=O)c2ccccc2)Cc2cccnc21.O=C(O)C(F)(F)F`, the “Percent Effect” value is listed as 19.11%.

With `COCCN1CCCn2c(nc(Cn3cncn3)cc2=O)C1.O=C(O)C(F)(F)F`, the “Percent Effect” value was 17.08%.

Take `Cc1cn2c(n1)C(CNCc1ccc(C)s1)CCC2` (centres undefined): the “Percent Effect” value stood at -22.18%.

`CN(C)CCN1CCCC12CCCN(C(=O)c1cccnc1)C2.O=C(O)C(F)(F)F.O=C(O)C(F)(F)F` (centres undefined): the “Percent Effect” value was -7.014%.

These data come from ChEMBL document CHEMBL3988442, “University of Dundee, Small-Polar-MMV Screening Library” (2021).
